# Screens: PubChem BioAssay, Broad Institute
# The list is not random: actives were taken first. Their share in the collection is about 6.8%.
# T cruzi growth-1: inhibitors of T. cruzi proliferation. inhibition, % at 8.34 µM. AID 624255. T. cruzi beta-gal in NIH3T3, GalScreen luminescence, 90 h. 77,000 compounds, 5.9% hits;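 active means mean inhibition above about 93%, with at least 55% of replicates each passing it, limit read from the data, passing the limit was not always enough; inconclusive means only one of those two conditions holds; inactive means neither condition holds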
# Pf Dd2 growth: inhibitors of Plasmodium falciparum Dd2 growth | P. falciparum Dd2 growth, SYBR Green, 72 h; active compounds read low | activity change, % at 10 µM | 94,000 compounds, 2.3% hits | AID 1159554; in the data active means activity change below about -80%; inconclusive means no clear call, values can overlap the other calls
# C diff HTS: C. difficile growth inhibition. 86,000 compounds, 0.25% hits. Clostridium difficile clinical isolate growth, OD600, 24 h; active compounds read low. AID 1259249. growth activity, negative = inhibition, % at 16 µg/mL (by protocol);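 active means mean growth activity at or below -80% and every replicate also at or below -80%; inconclusive means mean at or below -80% but some replicate above -80%; inactive means mean growth activity above -80%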;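 further: 0% = DMSO wells and -100% = levofloxacin 16 µg/mL wells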
# T cruzi growth-2: blocks T. cruzi growth in NIH3T3 host cells | inhibition, % at 8.35 µM | shares compounds with T cruzi growth-1 | AID 651739 | 5,600 compounds, 72% hits | T. cruzi beta-gal in NIH3T3, GalScreen luminescence, 90 h;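 active means mean replicate inhibition above about 95% and at least 55% of replicates individually reaching it, limit read from the data; inconclusive means only one of the two criteria is met; inactive means neither criterion is met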
# T cruzi growth-3: inhibitors of T. cruzi proliferation | inhibition, % at 2.09 µM | 5,600 compounds, 21% hits | shares compounds with T cruzi growth-1 | T. cruzi beta-gal in NIH3T3, GalScreen luminescence, 90 h;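 active means mean inhibition above about 95%, with at least 55% of replicates also reaching it, limit read from the data; inconclusive means meets just one of the two conditions; inactive means meets neither condition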;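 further: plate controls were neutral control median for no effect and positive control median for full effect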
# 3T3 cytotox: kills mouse NIH/3T3 fibroblasts. shares compounds with T cruzi growth-1. NIH/3T3 viability, CellTiter-Glo ATP luminescence, 90 h. cytotoxicity (signal decrease), % at 8.35 µM. 5,600 compounds, 14% hits;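 active means mean signal decrease across replicates above about 35% based on untreated-well scatter, with enough replicates individually passing, limit read from the data; inconclusive means no rule stated though some were filed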;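 further: 0% = median of neutral control wells and 100% = median of positive control wells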
# NIH3T3 tox 2: NIH/3T3 (mouse) viability loss | shares compounds with T cruzi growth-1 | 5,600 compounds, 56% hits | inhibition, % at 24.9 µM | NIH/3T3 viability, CellTiter-Glo ATP luminescence, 90 h | AID 651744;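 active means mean loss of cell viability signal at or above a set limit, and enough replicates individually reaching it; inconclusive means meets only the mean limit or only the replicate share; inactive means meets neither condition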;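 further: 0% = median of neutral control wells and 100% = median of positive control wells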
# * hit, by the source's call; ? = inconclusive; · = no result given; ! = not active in a repeat.
SMILES,T cruzi growth-1,Pf Dd2 growth,C diff HTS,T cruzi growth-2,T cruzi growth-3,3T3 cytotox,NIH3T3 tox 2
COc1ccc(C#Cc2ccc3c(c2)O[C@H](CN(C)C(=O)NC2CCCCC2)[C@H](C)CN([C@@H](C)CO)S3(=O)=O)cc1,?,-6,-3,102*,86,-36,-30
C[C@H]1CN([C@@H](C)CO)C(=O)c2c(c3ccccc3n2C)-c2ccccc2CO[C@@H]1CN(C)Cc1cccc(F)c1,·,-75,16,·,·,·,·
COc1ccccc1S(=O)(=O)N1C[C@@H]2N[C@H](C1)C2c1ccc(-c2ccccc2C)cc1 (stereo partly specified),·,-18,49,·,·,·,·
CN(C)CC(=O)N[C@@H]1CC[C@@H](CCn2cc(C3CCCCC3)nn2)O[C@H]1CO,·,-5,-1,·,·,·,·
CC(=O)N1[C@@H]2c3ccc(C4=CCCC4)c(=O)n3C[C@H]1[C@H](CO)[C@H]2C(=O)N[C@H](C)c1ccccc1,101*,3,-1,-16,8,12,4
OC[C@@H]1Nc2ccc(-c3ccccc3)cc2[C@H]2[C@@H]1CCN2Cc1ccc(F)cc1,105*,-61,-12,104*,111*,12,103*
O=C(C[C@H]1CC[C@@H]2[C@H](COC[C@@H](O)CN2Cc2cccc(-c3ccncc3)c2)O1)N1CCCCC1,86,-16,·,·,·,·,·
C[C@H](CO)N1C[C@H](C)[C@H](CN(C)S(=O)(=O)c2ccc(Cl)cc2)OCCCC[C@H](C)Oc2ccc(NC(=O)C3CCCCC3)cc2C1=O,106*,-68,-1,111*,72,18,51*
COc1ccc(NC(=O)N(C)C[C@H]2Oc3cc(C#CCC(C)C)ccc3S(=O)(=O)N([C@H](C)CO)C[C@@H]2C)cc1,88,-60,-4,·,·,·,·
C[C@@H]1CN([C@H](C)CO)C(=O)Cc2cc(NS(=O)(=O)c3ccc(F)cc3)ccc2O[C@H]1CN(C)Cc1ccccc1,97*,7,-9,110*,14,0,23
O=C(Nc1ccccc1)N1CCCCN2[C@H](CO)[C@@H](c3ccc(-c4ccccc4F)cc3)[C@@H]2C1,88,11,50,·,·,·,·
CCS(=O)(=O)Nc1ccc2c(c1)C(=O)N(C)C[C@@H](OC)[C@@H](C)CN(Cc1ccccn1)[C@H](C)CO2,23,-1,·,·,·,·,·
CN(C)C(=O)c1cccc(-c2ccc3c(c2)[C@@H]2[C@@H](CCN2C(=O)c2ccncc2)[C@@H](CO)N3C)c1,69,-7,2,·,·,·,·
O=C(C[C@@H]1CC[C@@H](NC(=O)Nc2cc(F)ccc2F)[C@@H](CO)O1)NCc1ccccn1,-1,17,·,·,·,·,·
O=C(C[C@@H]1C[C@@H]2c3cc(NC(=O)C4CCC4)ccc3O[C@@H]2[C@@H](CO)O1)NC1CCCC1,23,18,-5,·,·,·,·
C[C@H](CO)N1C[C@H](C)[C@H](CN(C)S(=O)(=O)c2cccs2)Oc2ncc(C#Cc3cccc(F)c3)cc2C1=O,98*,-39,0,110*,69,2,5
CN1c2ccc(-c3cccc(F)c3)cc2[C@H]2[C@H](CCN2S(=O)(=O)c2cccc(F)c2)[C@H]1CO,85,26,2,·,·,·,·
Cc1noc(C)c1NC(=O)Nc1ccc2c(c1)C(=O)N([C@@H](C)CO)C[C@H](C)[C@@H](CN(C)C(=O)Nc1cccc3ccccc13)O2,·,31,-1,·,·,·,·
CCCC(=O)N1CC2(C1)CN(C(=O)COC)[C@H](CO)c1c2c2ccc(OC)cc2n1C,·,32,5,·,·,·,·
COc1ccccc1S(=O)(=O)N[C@@H]1CC[C@H](CCn2cc(C3CC3)nn2)O[C@@H]1CO,·,-4,6,·,·,·,·
C[C@H](CO)N1C[C@H](C)[C@@H](CN(C)C(=O)Nc2cccc3ccccc23)OCCCC[C@H](C)Oc2ccc(NS(=O)(=O)c3ccc(Cl)cc3)cc2C1=O,91,-43,-6,·,·,·,·
C[C@@H]1CCCCO[C@@H](CN(C)C(=O)Nc2ccc3c(c2)OCO3)[C@@H](C)CN([C@H](C)CO)C(=O)c2cc(N(C)C)ccc2O1,96*!,-6,5,41,-8,-10,-9
CCCC#Cc1ccc2c(c1)O[C@H](CN(C)S(C)(=O)=O)[C@@H](C)CN([C@@H](C)CO)S2(=O)=O,43,-7,3,·,·,·,·
CN1c2ccc(-c3cccc(C#N)c3)cc2[C@@H]2[C@@H](CCN2C(=O)CC2CC2)[C@H]1CO,96,8,-9,·,·,·,·
Cc1ccc(S(=O)(=O)N[C@@H]2C=C[C@@H](CC(=O)NCc3ccccc3F)O[C@H]2CO)cc1,-59,9,·,·,·,·,·
SMILES,T cruzi growth-1,Pf Dd2 growth,C diff HTS,T cruzi growth-2,T cruzi growth-3,3T3 cytotox,NIH3T3 tox 2
COc1ccc2c3c(n(C)c2c1)[C@H](CO)N(C(=O)Nc1ccc(F)cc1)CC31CCN(Cc2ccccc2F)CC1,·,-76,4,·,·,·,·
Cc1noc(C)c1S(=O)(=O)N(C)C[C@H]1OCCCC[C@@H](C)Oc2ccc(NC(=O)Nc3ccc(C(F)(F)F)cc3)cc2C(=O)N([C@H](C)CO)C[C@@H]1C,110*,-53,5,108*,102*,7,32*
COc1cccc(S(=O)(=O)Nc2ccc3c(c2)OC[C@@H](C)N(C(=O)Cc2cccnc2)C[C@@H](C)[C@@H](OC)CN(C)C3=O)c1,-2,30,4,·,·,·,·
OC[C@H]1[C@H](c2ccc(C#CC3(O)CCCC3)cc2)[C@@H]2CN(Cc3cccnc3)CCCCN12,108*,8,-1,98*,76,0,-18
CCC(=O)N(C)C[C@H]1Oc2cc(Br)ccc2S(=O)(=O)N([C@H](C)CO)C[C@@H]1C,·,30,3,·,·,·,·
COCC(=O)N1C[C@H](C)[C@H](OC)CN(C)C(=O)c2ccc(NS(C)(=O)=O)cc2OC[C@H]1C,52,3,·,·,·,·,·
CO[C@@H]1CN(C)C(=O)c2cc(NC(=O)Nc3ccccc3)ccc2OC[C@H](C)N(C(=O)Nc2c(C)noc2C)C[C@@H]1C,4,-4,·,·,·,·,·
CC(C)CC#Cc1ccc2c(c1)O[C@H](CN(C)Cc1ccccc1)[C@@H](C)CN([C@@H](C)CO)S2(=O)=O,123*,-48,15,100*,114*,-5,104*
CC(C)CC#Cc1ccc2c(c1)O[C@@H](CN(C)C(=O)NC1CCCC1)[C@@H](C)CN([C@@H](C)CO)S2(=O)=O,120*,-21,-17,101*,84,-19,104*
C[C@@H](NC(=O)C[C@H]1CC[C@H]2[C@@H](COC[C@H](O)CN2C)O1)c1ccccc1,-65,31,-3,·,·,·,·
